Sampled rows, rich in hits. Any-hit rate of the full collection: about 8.2%.
ELG1 DNA repair: qHTS screen for small molecules that inhibit ELG1-dependent DNA repair in human embryonic kidney (HEK293T) cells expressing luciferase-tagged ELG1; Potency, µM (highest dose often 46.1 µM), inactives show top-dose activity change, negative = inhibition, hits mostly inhibitors; actives 2.3% (n = 330,000); AID 504467, 2011; HEK293T ELG1-luciferase reporter, luminescence, 16 h; DNA damage induced by 5-fluorouridine; also: % is scaled to controls: 0 for no effect and ±100 for the full control effect; nearly all actives have a fitted effect of over 55% in size
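Step one: seed 2,000 cells per well. Step two: pin-transfer compound or DMSO alongside 5-fluorouridine. Step three: incubate 16 hr, 37 °C, 5% CO2. Step four: add ONE-Glo, wait 30 min, read luminescence.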
SW480 rerep: A quantitative high throughput screen for small molecules that induce DNA re-replication in SW480 colon adenocarcinoma cells; actives 1.8% (n = 340,000); Potency, µM (doses to about 46.1 µM), without a hit: at the highest dose re-replication activation, usual class: activators; SW480 DNA re-replication, Hoechst DNA content imaging, 48 h; AID 624297, 2012; also: % of control where 0% means no effect; nearly all actives have a fitted effect of over 55% in size
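250 cells/well; 23 nL cpd via pin tool; 48 hr, 37 C, 5% CO2; Hoechst 40 min; imager read of total nuclear intensity, ex 405/em 500-530 nm.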
KB-V1 cytotox: qHTS assay for MDR1-selective chemotherapeutics: Primary screen using the drug-selected MDR subline cells KB-V1 | Potency, µM (titrated, usually from 46.1 µM), usual class: cytotoxic | AID 1347076, 2019 | actives 3.4% (n = 400,000) | KB-V1 MDR cells viability, CellTiter-Glo, 72 h; also: % is scaled to controls: 0 for no effect and ±100 for the full control effect; nearly all actives have a fitted effect of over 60% in size
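KB-V1 MDR subline cells in DMEM (phenol-red free, 10% FBS) exposed to compounds in qHTS concentration series for 72 h at 37 degrees C. Viability read by CellTiter-Glo luminescence; concentration-effect curves fitted after normalization and correction.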
MCF10A rerep: A quantitative high throughput screen for small molecules that induce DNA re-replication in MCF 10a normal breast cells. Potency, µM (highest dose often 46.1 µM), without a hit: at the top dose activity, positive = re-replication, actives largely listed as activators. AID 624296, 2012. actives 2.9% (n = 350,000). MCF 10A DNA re-replication, Hoechst nuclear intensity, 48 h; also: % of control where 0% means no effect; nearly all actives have a fitted effect of over 50% in size
KB-3-1 cytotox: qHTS assay for MDR1-selective chemotherapeutics: Primary screen using the parental adenocarcinoma cell KB-3-1; KB-3-1 viability, CellTiter-Glo ATP luminescence, 72 h; Potency, µM (highest dose often 46.1 µM), usual class: cytotoxic; actives 1.4% (n = 400,000); AID 1347075, 2019; also: % is scaled to controls: 0 for no effect and ±100 for the full control effect; nearly all actives have a fitted effect of over 60% in size
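Cytotoxicity measured as CellTiter-Glo luminescence after 72 h at 37 C. Compound titrations were pinned onto drug-naive KB-3-1 parental adenocarcinoma cells grown in DMEM with 10% FBS, and normalized data fitted to concentration-response curves.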
* marks the source's active call; other numbers are inactive results; i = inactive; ? = inconclusive; nt = not tested or not shown; [ ] = another dose, or the depositor's remark. Calls follow the shape of the dose curve; as a rule, active = well fitted curve in the direction sought with a large enough effect; inconclusive = small, poorly fitted or top-dose-only effect, or another doubt; inactive = no such curve, though single readings can be large; an effect the other way counts as inactive or inconclusive. Potency is read from the fitted curve at half-maximal effect.

SMILES | ELG1 DNA repair | SW480 rerep | KB-V1 cytotox | MCF10A rerep | KB-3-1 cytotox
COC(=O)CSc1[nH]c2ccc(Br)cc2c1[N+](=O)[O-] | -16% | 6% | i | 12µM* | i
COc1ccc(C[C@H]2CN3C(=NC[C@@H]3Cc3ccc(O)cc3)N2CCNC(=O)c2ccc(C)c(Br)c2)cc1 | -8% | -19% | i | 5% | 16µM*
COC(=O)CNC(c1ccccc1)c1cc(Br)ccc1NS(=O)(=O)c1ccc(C)cc1 (stereo unspecified) | -10% | 4% | 5.8µM* | 9% | i
N=c1c2c(ncn1CCCO)Oc1c(ccc3ccccc13)C2c1ccccc1 (stereo unspecified) | 3% | ? | 16µM* | ? | ?
CCc1nc(NCC2CC2)c2nnn(Cc3ccccc3)c2n1 | nt | nt | ? | nt | i
C=CCC[C@@H](Cc1ccc(F)cc1)C(=O)OC[C@@H](NC(=O)[C@@H](CC=C)CC(=O)N(CCO)Cc1ccccc1)c1ccccc1 | 21µM* | 25% | ? | ? | ?
CCOC(=O)c1c(Nc2ccc(C)cc2)nnc(-c2ccccc2)c1-c1ccccc1 | nt | nt | 23µM* | nt | i
COCCC1CCCCN1C(=O)c1ccc2nc(Cc3ccccc3F)oc2c1 (stereo unspecified) | ? | 1% | ? | 4% | i
O=C(O)[C@H]1CN(C/C=C/P(=O)(O)O)CCN1 | nt | -3% | nt | 0% | nt
Clc1ccc(C(c2nnnn2C2CCCC2)N2CCSCC2)cc1 (stereo unspecified) | ? | -3% | i | 21µM* | i
COc1ccc(-n2nc3c(c2NC(=O)C(C)Oc2ccccc2)CS(=O)(=O)C3)cc1 (stereo unspecified) | 17% | -20% | i | 5% | i
C=COc1ccc(N2C(=O)c3ccccc3OC2C)cc1 (stereo unspecified) | 1% | ? | i | 11% | i
Cc1cc(Cl)ccc1OCC(=O)NCc1ccncc1 | ? | -3% | ? | -8% | i
CCOC(=O)c1sc2nc3c(cc2c1N)COC(C)(C)C3 | ? | 0%[9.22 µM] | i | ? | ?
COCCCN(C(=O)CSc1nc2ccccc2c(=O)n1C)c1c(N)n(Cc2ccccc2)c(=O)[nH]c1=O | nt | -2% | i | 5% | i
CCC(=O)N1CCC(C)(C(=O)Nc2nccc3ccccc23)C1 (stereo unspecified) | nt | nt | i | nt | i
CC(C)c1noc2ncc(C(=O)c3cc(Cl)cc(Cl)c3O)cc12 | -18% | ? | 16µM* | ? | ?
CCOC(=O)c1ccc(N2C(=O)c3n[nH]c(-c4cccs4)c3C2c2cccc(OC)c2)cc1 (stereo unspecified) | nt | nt | i | nt | ?
COc1cc(/C=C2\C=CC(=O)O2)cc(OC)c1 | 11% | -1% | i | -23% | ?
CCCOc1ccc(-c2nc(C#N)c(N3CCN(C)CC3)o2)cc1 | -7% | 3% | i | -6% | i
O=C(NCC1CCCO1)c1cnn2c(C(F)F)cc(C3CC3)nc12 (stereo unspecified) | 6% | -2% | 6.5µM* | 3% | i
COc1cc(OC)c(C2=NOC(C(=O)NCc3cccs3)C2)cc1Cl (stereo unspecified) | 1% | 9.2µM* | 7.3µM* | ? | i
O=C(COc1ccccc1)Nc1c2c(nn1-c1ccccc1)CS(=O)C2 (stereo unspecified) | 2% | -4% | i | 0% | i
CCNc1nc(-c2ccc(OC(F)F)cc2)c(C)s1 | ? | -3% | i | 0% | i
Cc1ccccc1NC(=O)C1CCN(c2cc(-c3ccccc3)nc3ncnn23)CC1 | 15µM* | 3% | i | -8% | i
SMILES | ELG1 DNA repair | SW480 rerep | KB-V1 cytotox | MCF10A rerep | KB-3-1 cytotox
CC(C)(C)OC(=O)[C@H](Cc1ccccc1)NC(=O)c1[nH]cnc1C(=O)Nc1cccc(Cl)c1 | ? | 7%[9.22 µM] | ? | 15µM* | ?
COc1ccccc1CCn1cnc2c3cc(C)ccc3n(C)c2c1=O | ? | 16% | ? | 10% | i
Cc1ccccc1NC(=O)C1CC(=O)N(c2ccc3c4c(cccc24)CC3)C1 (stereo unspecified) | 1% | 2% | i | -3% | i
Cc1cccc(NC(=S)NNC(=O)c2csc(C(C)C)c2)c1 | ? | -2% | 21µM* | ? | i
CN(CC(=O)Nc1ccc(F)cc1)C(=O)C1CCN(S(=O)(=O)c2ccc3c(c2)OCCO3)CC1 | -14% | -491% | i | 14% | i
O=C(CN(Cc1ccccc1Cl)C(=O)c1csnn1)NC1CCCC1 | 2% | -3% | i | -3% | i
Cc1cccc(C)c1NC(=O)C1(C)CSCC(=O)N1CCOc1ccccc1 (stereo unspecified) | nt | nt | i | nt | i
O=C(NCc1cccs1)C1CC(c2ccccc2O)=NO1 (stereo unspecified) | 26% | 23% | ? | 18µM* | 16µM*
CCOC(=O)N1CCN(C(=O)CSCC(=O)Nc2nc(-c3ccc(Cl)s3)cs2)CC1 | 16µM* | 10% | i | 12% | i
COc1ccc(F)cc1CSc1nnnn1-c1ccc(O)cc1 | 0% | 10% | 16µM* | 13% | i
O=C(/C=C/c1cccnc1)/C=C/c1cccnc1 | ? | ? | i | ? | 2.6µM*
Cn1c(N2CCN(C(c3ccccc3)c3ccccc3)CC2)nc2c1c(=O)[nH]c(=O)n2C | ? | -6% | 21µM* | 7% | ?
Cc1cccc(NC(=O)c2cccc(N3C(=O)C4C5CCC(C5)C4C3=O)c2)c1C (stereo unspecified) | -2% | 4% | 8.2µM* | 2% | i
CC(C)(C)C(=O)/C=c1\[nH]c(=O)/c(=C\c2ccccc2F)s1 | -19% | -41%[1.84 µM] | i | 0% | i
CC(/C=N/NC(=O)Cc1cccs1)=C\c1ccccc1 | ? | 21% | i | ? | i
Cc1cc(C(=O)CN2C(=O)C(=O)N(C3CCCC3)C2=O)c(C)n1CCc1ccccc1 | -4% | -5% | ? | 16% | ?
CC(SCc1cc(=O)n2c([nH]c3ccccc32)c1C#N)C(=O)O (stereo unspecified) | -12% | -3% | ? | -2% | i
O=S(=O)(c1ccc(Oc2ccc(Br)cc2)cc1)N1CCOCC1 | -16% | -4% | 12µM* | 1% | i
CCc1cc(SC#N)cc(CC)c1NC(=O)CCl | ? | 23µM* | ? | 16µM* | 21µM*
COc1ccc(C(=O)NC(c2ccc(Cl)cc2)c2cc(Cl)c3cccnc3c2O)cc1 (stereo unspecified) | nt | nt | ? | nt | i
